# Compound activity (PubChem BioAssay)
# Hits are enriched below; roughly 18% of the tested compounds scored in any of these assays.
# TGFb SMAD3 inh: blocks TGF-b signaling. HepG2 CAGA-GFP TGF-b/SMAD3 reporter, GFP fluorescence, 18 h; TGF-beta stimulated, 500 pg/mL final. 1.2% of 410,000 active. Potency, µM (series often up to 46.1 µM), for the others: at the highest dose activity, negative = inhibition, hits mostly inhibitors; note: potency is the fitted concentration of half-maximal effect; % is set by controls: 0 for no effect and ±100 for the full control effect; nearly all actives have a fitted effect of over 65% in size
#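 Inhibition of TGF-beta-driven CAGA-GFP reporter expression in HEPG2 cells is measured by cellular GFP fluorescence after 18 h stimulation with 500 pg/mL recombinant TGF-beta in 1% FBS medium at 37 degrees C.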
# HepG2 viability: counter-screen for TGF-b inhibitors: cytotoxicity in HepG2 cells; 0.76% of 410,000 active; Potency, µM (series often up to 46.1 µM), for the others: at the top dose activity change, negative = cytotoxicity, most hits filed as cytotoxic; HepG2 CAGA-GFP viability, ATP luminescence, 18 h; note: potency is the fitted concentration of half-maximal effect
#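 CellTiter-Glo luminescence gave cytotoxicity after 18 hours at 37 degrees C. The cells were HepG2 CAGA-GFP in 1% FBS DMEM, stimulated with 500 pg/mL TGF-beta after compound addition. %Activity was normalised to no-cell wells (complete cell-killing) and DMSO (no toxicity), and curves were fitted and classified.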
# TDP1 inh: TDP1 (human) enzyme inhibition. Q9NUW8. recombinant TDP1, AlphaScreen DNA substrate cleavage. Potency, µM (series often up to 130 µM), without a hit: at the top dose activity change, negative = inhibition, most hits filed as inhibitors. 0.28% of 350,000 active. AID 485290; note: potency is the fitted concentration of half-maximal effect; % is set by controls: 0 for no effect and ±100 for the full control effect; nearly all actives have a fitted effect of over 40% in size
# Target sequence (Q9NUW8 whole entry, looked up): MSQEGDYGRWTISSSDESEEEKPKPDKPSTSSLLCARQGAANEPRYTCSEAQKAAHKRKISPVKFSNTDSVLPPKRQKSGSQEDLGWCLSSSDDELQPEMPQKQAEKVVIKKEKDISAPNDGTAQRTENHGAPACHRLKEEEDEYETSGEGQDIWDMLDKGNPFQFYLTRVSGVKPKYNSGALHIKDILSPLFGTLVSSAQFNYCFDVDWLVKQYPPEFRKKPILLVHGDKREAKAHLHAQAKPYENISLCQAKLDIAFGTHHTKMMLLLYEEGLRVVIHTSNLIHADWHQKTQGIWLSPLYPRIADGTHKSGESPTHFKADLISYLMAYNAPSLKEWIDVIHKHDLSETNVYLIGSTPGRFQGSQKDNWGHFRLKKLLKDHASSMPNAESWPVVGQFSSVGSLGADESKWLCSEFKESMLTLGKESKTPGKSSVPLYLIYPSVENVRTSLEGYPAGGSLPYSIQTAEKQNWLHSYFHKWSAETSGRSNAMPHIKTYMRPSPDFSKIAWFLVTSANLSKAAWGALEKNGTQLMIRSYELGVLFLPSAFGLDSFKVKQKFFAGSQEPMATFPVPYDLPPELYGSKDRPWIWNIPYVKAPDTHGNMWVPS
#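 Recombinant human Tdp1 (E. coli-expressed, 1 nM final) preincubated with compounds 15 min at room temperature, then 5'-biotin/3'-phosphotyrosine-FITC DNA substrate (15 nM final) added for 5 min. AlphaScreen beads (10 ug/ml final) added 10 min; cleavage lowers signal.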
# TDP1 cell CPT: growth inhibition of DT40 Tdp1-/-;hTDP1 cells with camptothecin (screen for TDP1 inhibitors); chicken DT40 Tdp1-/-;hTDP1 cells + 20 nM CPT, ATP luminescence, 48 h; Potency, µM (top dose mostly 46.2 µM), without a hit: at the top dose activity change, negative = growth inhibition, most hits filed as inhibitors; 12% of 420,000 active; AID 686979; note: potency is the fitted concentration of half-maximal effect; % is set by controls: 0 for no effect and ±100 for the full control effect; nearly all actives have a fitted effect of over 55% in size
#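 Chicken DT40 Tdp1-/- cells stably complemented with human TDP1 were seeded at 400 cells/well in medium containing 20 nM camptothecin, exposed to pin-transferred compounds, and grown at 37 °C for at least 48 hr. Viability was read as ATP luminescence.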
# TDP1 cell noCPT: qHTS for Inhibitors of human tyrosyl-DNA phosphodiesterase 1 (TDP1): qHTS in cells in absence of CPT. DT40 Tdp1-/- hTDP1 cells, no CPT, ATP luminescence, 48 h. Potency, µM (top dose mostly 46.2 µM), for inactives: at the top dose activity change, negative = growth inhibition, hits mostly inhibitors. 15% of 420,000 active. AID 686978, 2013; note: potency is the fitted concentration of half-maximal effect; % is set by controls: 0 for no effect and ±100 for the full control effect; nearly all actives have a fitted effect of over 55% in size
#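 Chicken DT40 Tdp1-/- cells complemented with human TDP1, screened without camptothecin (DMSO vehicle only), 400 cells/well. Compounds pin-transferred, cells incubated at 37 °C for at least 48 hr. Growth read as ATP-dependent luminescence (CellTiter-Glo, 30 min at RT).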
# IL-1B inflam inh: inhibitors of inflammasome signaling (IL-1 beta secretion) | THP-1 LPS/ATP IL-1B secretion, AlphaLISA, 16 h; active compounds read low | activity change, % at 57.5 µM | 4.7% of 360,000 active | AID 743279; in the data active = activity change below about -50%; inconclusive = mostly about -30% to -49%; note: % is set by controls: 0 for no effect and ±100 for the full control effect
#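 THP-1 cells pretreated 1 hr with compounds (up to 57.5 uM final), then stimulated with LPS (250 ng/mL final) plus ATP (1.25 mM final); secreted IL-1B measured by AlphaLISA after 16 hr, decreased signal indicating inhibition.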
# Active calls of the source: *; ? = inconclusive; / = no result given; ! = a repeat was not active; [ ] = dose if it differs, or a comment. Unless noted, calls come from the whole dose curve; as a rule, active = well fitted curve in the direction sought with a large enough effect; inconclusive = small, poorly fitted or top-dose-only effect, or another doubt; inactive = no such curve, though single readings can be large; an effect the other way counts as inactive or inconclusive.
SMILES,TGFb SMAD3 inh,HepG2 viability,TDP1 inh,TDP1 cell CPT,TDP1 cell noCPT,IL-1B inflam inh
COc1ccc(N2CCN(C(=O)C(C)n3nc(C)c4sc5ccccc5c4c3=O)CC2)cc1 (configuration not stated),-6.8%,-2.1%,0.0%,?,16.4µM*,/
COc1ccc(CNCc2ccc3c(c2)OCO3)cc1Br,0.9%,-16.1%,/,?,16.4µM*,-23.1
CCOC(=O)N1CCN(S(=O)(=O)c2ccc(C)c(C(=O)NC3CCCCC3)c2)CC1,-2.5%,-15.6%,-5.7%,-4.0%,-25.1%,16.1
CCN(CC)C(=O)Cn1c(=O)cc(C)c2c(C)nn(-c3cccc(Cl)c3C)c21,10.7%,-9.6%,4.5%,14.6µM*,11.6µM*,/
Nc1nc(Nc2ccc(Cl)cc2)nc2ccccc12,17.8µM*,-48.3%,0.0%,7.31µM*,5.8µM*,-119.3*
COC(=O)N(C)C[C@@H]1OCc2ccccc2-c2c(n(C)c3ccccc23)C(=O)N([C@H](C)CO)C[C@@H]1C,-1.2%,-80.6%,/,?,25.9µM*,-22.7
Cc1ccc2oc(=O)cc(CN3CCCCC3)c2c1,-5.7%,-84.0%,/,2.9%,-0.4%,8.0
CC1(C)Oc2ccc3ccc(=O)oc3c2/C(=C/Nc2cccc(O)c2)C1=O,?,-44.3%,8.6%,?,20.6µM*,-83.6*
CCOc1ccccc1NC(=S)Nc1ncccc1C,0.0%,-12.1%,8.2%,?,29.1µM*,-27.8
CC1(C(=O)NCc2ccccc2)CN(S(C)(=O)=O)CC(=O)N1CCc1ccccc1F (configuration not stated),/,/,/,3.2%,-27.4%,-15.2
CCCNC(=O)c1csc(Nc2cccc3ccccc23)n1,-8.4%,-16.9%,/,?,?,11.9
c1ccc(-c2cc3nc(NCc4cccs4)ccn3n2)cc1,4.5%,-23.1%,/,-105.0%,?,14.6
CCOC(=O)[C@@H]1[C@H]2COc3cc(OC)ccc3[C@@H]2N2C(=O)N(c3ccc(C(F)(F)F)cc3)C(=O)[C@@]12C,-3.2%,-14.4%,/,?,13µM*,-2.3
COc1ccc(-c2cc(C(=O)N3CCN(c4ccccc4)CC3)no2)cc1,?,-22.5%,-4.9%,18.4µM*!,20.6µM*!,-52.6*
COc1ccc(CCNC(=O)c2cc(S(=O)(=O)N3CCC4(CC3)OCCO4)ccc2F)cc1OC,-16.7%,-22.7%,2.6%,?,23.1µM*,-6.7
CC(C(=O)c1ccccc1)[n+]1cccc(C(N)=O)c1 (configuration not stated),14.4%,19.9%,-1.2%,3.3%,-6.6%,14.8
Cc1ccc(S(=O)(=O)NC(=O)N[C@@H](C)Cc2ccccc2)cc1,/,/,/,20.1%,8.1%,/
CN1C(=O)C(N=Nc2ccccc2C(=O)O)N(C)C1=S (configuration not stated),-10.9%,-22.3%,5.1%,-13.0%,?,2.7
COc1ccc(CN(C(=O)c2cc3ccccc3oc2=O)C2CCS(=O)(=O)C2)cc1OC (configuration not stated),12.6%,-10.0%,-1.1%,1.3%,-12.6%,-5.9
CCCn1c(=NC(=O)c2ccco2)c(C(=O)OCC)cc2c(=O)n3ccccc3nc21,-24.2%,-3.3%,0.0%,?,?,?
FC(F)(F)c1cccc(N2CCN(Cc3nnc(-c4ccc5c(c4)OCO5)o3)CC2)c1,-27.1%,-24.6%,2.5%,?,16.4µM*,/
COc1ccccc1COCC(O)CN1CCCCC1CO (configuration not stated),-6.3%,-9.6%,/,-19.1%,19.5%,43.6
COc1ccc(C(=O)Nc2scc(-c3ccc(Cl)cc3Cl)c2C(N)=O)cc1,-18.2%,-1.0%,-4.4%,?,14.6µM*,?
Cc1nc(NCc2cnn(C)c2C)sc1-c1ccn(CC2COc3ccccc3O2)n1 (configuration not stated),/,/,/,-6.4%[9.04 µM],?,/
Cc1cccc2c1-c1sc(C(=O)NCCCN3CCC(C)CC3)cc1CO2,?,-64.8%,0.2%,?,?,?
SMILES,TGFb SMAD3 inh,HepG2 viability,TDP1 inh,TDP1 cell CPT,TDP1 cell noCPT,IL-1B inflam inh
Cc1c(C(=O)Nc2ccc(F)c(Cl)c2)oc2ccc(S(=O)(=O)N(C)C3CCCCC3)cc12,?,2.5%,0.0%,23.1µM*,14.6µM*,/
O=C(Cn1nc2c(cc1=O)CCCC2)Nc1ccccc1C(F)(F)F,-0.1%,-12.0%,3.3%,0.8%,-7.3%,/
CC(C)(C)c1cc(CSC(=S)NC2CCS(=O)(=O)C2)c(Br)c(C(C)(C)C)c1 (configuration not stated),?,-112.5%,-2.7%,6.51µM*,11.6µM*,-58.3*
COc1ccc(OC)c(NC(=O)CSc2ccc(-c3cccs3)nn2)c1,-0.4%,-0.6%,2.6%,?,?,/
CC1(C)Cc2c(c(N3CCOCC3)nc3snc(Br)c23)CO1,-3.7%,-8.1%,3.1%,?,?,0.4
CCOc1ccccc1CN(CCc1ccc2c(c1)OCO2)Cc1ccccn1,3.0%,-12.4%,3.0%,?,16.4µM*,-10.1
COc1ccc(NC(=O)Nc2nc(C(N)Cc3ccc(C(F)(F)F)cc3)cs2)cc1 (configuration not stated),11.2µM*,10µM*,/,?,16.4µM*,?
CCOC(=O)N1CCN(S(=O)(=O)c2ccc(F)c(C(=O)Nc3ccc(C)c(Cl)c3)c2)CC1,?,-15.3%,0.0%,16.4µM*,20.6µM*,-69.7*
COc1cccc(Cn2c(=O)c(-c3cc(F)cc(F)c3)nc3cnc(N(C)C)nc32)c1,/,/,/,6.9%,-1.6%,/
CC(C)SC1=NC(C)(C)C=C(/C=C/c2c(Cl)cccc2Cl)N1,?,-10.8%,6.6%,?,?,-82.3*
COC(=O)Cn1c(CN2CCN(c3ccccc3F)CC2)nc2c1c(=O)n(C)c(=O)n2C,-7.9%,-20.7%,/,5.8µM*,8.2µM*,36.0
CC1(C(=O)NCCc2ccccc2)Cc2c(-c3ccc4c(c3)OCO4)ccnc2O1 (configuration not stated),2.5%,-23.9%,/,?,2.91µM*,-7.5
COC(=O)c1ccccc1NS(=O)(=O)c1cc2c(cc1C)N(C)CCO2,17.3%,5.3%,-5.2%,-16.2%,?,/
CC(C)C[C@H](NC(=O)CC[C@H]1O[C@@H](n2ccc(=O)[nH]c2=O)[C@H](O)[C@@H]1O)C(=O)O,?,-1.4%,/,-18.4%,-3.8%,20.9
